Laboratory results taken from the supplement of paper PMC6089552.
Screen size: about 3,200 compounds; about 300 (9.4%) showed activity. The entries come from a sample that favours actives as a whole.

System: A673/TR/shEF
Assay: cell viability (LOESS-normalised, relative to median of negative controls) (log2 ratio); higher = more viable cells (less compound effect), active = hit call of the paper (over 3 MAD below the median)
Details: treatment time: 72 h
How it was run: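 Viability of A673/TR/shEF Ewing sarcoma cells was determined by CellTiter-Glo luminescence. The cells, at 1,500 per well in 384-well plates, were grown with or without doxycycline from 24 h before compound addition to switch on EWS-FLI1 shRNA knockdown, then exposed for three days to library compounds at two or more concentrations or to DMSO controls. Signals were LOESS-corrected plate by plate, normalised to the negative-control median and log2-transformed.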

[1] = 0.103 µM, library screen: screen3, EWS-FLI1 expression: high (no doxycycline)
[2] = 0.103 µM, library screen: screen3, EWS-FLI1 expression: low (doxycycline-induced shRNA knockdown)
[3] = 0.308 µM, library screen: screen3, EWS-FLI1 expression: high (no doxycycline)
[4] = 0.308 µM, library screen: screen3, EWS-FLI1 expression: low (doxycycline-induced shRNA knockdown)
[5] = 0.926 µM, library screen: screen3, EWS-FLI1 expression: high (no doxycycline)
[6] = 0.926 µM, library screen: screen3, EWS-FLI1 expression: low (doxycycline-induced shRNA knockdown)
[7] = 2.8 µM, library screen: screen3, EWS-FLI1 expression: high (no doxycycline)
[8] = 2.8 µM, library screen: screen3, EWS-FLI1 expression: low (doxycycline-induced shRNA knockdown)
[9] = 8.3 µM, library screen: screen3, EWS-FLI1 expression: high (no doxycycline)
[10] = 8.3 µM, library screen: screen3, EWS-FLI1 expression: low (doxycycline-induced shRNA knockdown)
[11] = 25 µM, library screen: screen3, EWS-FLI1 expression: high (no doxycycline)
[12] = 25 µM, library screen: screen3, EWS-FLI1 expression: low (doxycycline-induced shRNA knockdown)
[13] = 0.25 µM, library screen: screen1, EWS-FLI1 expression: high (no doxycycline)
[14] = 0.25 µM, library screen: screen1, EWS-FLI1 expression: low (doxycycline-induced shRNA knockdown)
[15] = 2.5 µM, library screen: screen1, EWS-FLI1 expression: high (no doxycycline)
[16] = 2.5 µM, library screen: screen1, EWS-FLI1 expression: low (doxycycline-induced shRNA knockdown)
[17] = 0.25 µM, library screen: screen2, EWS-FLI1 expression: high (no doxycycline)
[18] = 0.25 µM, library screen: screen2, EWS-FLI1 expression: low (doxycycline-induced shRNA knockdown)
[19] = 2.5 µM, library screen: screen2, EWS-FLI1 expression: high (no doxycycline)
[20] = 2.5 µM, library screen: screen2, EWS-FLI1 expression: low (doxycycline-induced shRNA knockdown)
[21] = 0.025 µM, library screen: screen2, EWS-FLI1 expression: high (no doxycycline)
[22] = 0.025 µM, library screen: screen2, EWS-FLI1 expression: low (doxycycline-induced shRNA knockdown)
[23] = 25 µM, library screen: screen2, EWS-FLI1 expression: high (no doxycycline)
[24] = 25 µM, library screen: screen2, EWS-FLI1 expression: low (doxycycline-induced shRNA knockdown)

Measured: cell viability (log2)

Cc1nc(N)sc1-c1ccnc(Nc2ccc(N3CCOCC3)cc2)n1
inactive: [1] 0.0411 | [2] 0.00948 | [3] 0.0424 | [4] 0.0424 | [5] -0.0206 | [6] 0.0867 | [8] 0.0313 | [10] -0.083
active: [7] -0.219 | [9] -0.377 | [11] -0.478 | [12] -0.719

COc1cccc(CN2CCN(Cc3cccc([N+](=O)[O-])c3)CC2)c1
inactive: [13] 0.0814 | [14] 0.112

CC(C)c1c(O)ccc2c1CC[C@H]1[C@@](C)(CO)CCC[C@]21C
inactive: [13] 0.0632 | [14] 0.204 | [15] 0.124 | [16] 0.239

COC(=O)c1ccccc1
inactive: [13] 0.0726 | [14] 0.05 | [15] 0.155 | [16] 0.0447

COc1ccc(NC(=O)/C(=C/c2cccs2)NC(=O)c2cccs2)cc1
inactive: [13] 0.0675 | [14] 0.0437 | [15] 0.0662 | [16] 0.0201

COC(=O)Nc1nc2ccc(C(=O)c3cccs3)cc2[nH]1
active: [13] -0.83 | [14] -0.22 | [17] -1.12 | [18] -0.105 | [15] -3.46 | [16] -1.25 | [19] -2.04 | [20] -0.699

COC(=O)Nc1nc2ccc(C(=O)c3ccccc3)cc2[nH]1
inactive: [21] 0.179 | [22] 0.0844 | [13] 0.0977 | [14] 0.025 | [17] 0.114 | [18] 0.0886
active: [15] -1.65 | [16] -0.988 | [19] -2.05 | [20] -0.641 | [23] -3.34 | [24] -1

COC(=O)Nc1nc2ccc(Sc3ccccc3)cc2[nH]1
inactive: [21] 0.076 | [22] 0.0311 | [1] 0.039 | [2] 0.0842 | [13] 0.0605 | [14] 0.108 | [17] 0.237 | [18] 0.0195 | [3] 0.0857 | [4] 0.103 | [5] 0.0228 | [6] 0.0229 | [15] 0.101 | [16] 0.0874 | [19] 0.103 | [20] 0.0543 | [8] -0.0556
active: [7] -0.667 | [9] -1.42 | [10] -0.611 | [23] -2.26 | [24] -0.937 | [11] -1.77 | [12] -0.629

CC(C(=O)O)c1ccc(C(=O)c2cccs2)cc1 (centres undefined)
inactive: [13] 0.0835 | [14] 0.0129 | [15] 0.155 | [16] -0.0021

CC(C(=O)O)c1cccc(C(=O)c2ccccc2)c1 (centres undefined)
inactive: [1] 0.106 | [2] 0.0412 | [13] 0.12 | [14] -0.0201 | [17] 0.204 | [18] 0.13 | [3] 0.093 | [4] 0.102 | [5] 0.0295 | [6] 0.058 | [15] 0.103 | [16] 0.0158 | [19] 0.122 | [20] 0.173 | [7] 0.145 | [8] 0.11 | [9] 0.0932 | [10] 0.0536 | [11] 0.0365 | [12] 0.131
